# Laboratory results published in PubChem BioAssay (Tox21).
# Records with an inconclusive call do not appear. Where a call stands in place of a potency, no number is given. Values without a mark were called inactive. Calls of active or inactive are those of the source. The call rests on the fitted dose curve; in most records, active means well fitted curve in the direction sought with a large enough effect in the repeat runs; inconclusive means weak or mixed curves; inactive means no such curve, though single readings can be large; an effect the other way counts as inactive or inconclusive.
# Test: qHTS assay to identify small molecule antagonists of the TGF-beta/Smad signaling pathway - cell viability counter screen (AID 1346824); further: nearly all actives have a fitted effect of over 50% in size
# Settings: SBE-bla HEK293T viability, CellTiter-Glo luminescence; series mostly up to 76.8 µM; viability change, negative = cytotoxic: at the top concentration
# Procedure, shortened: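 SBE-bla HEK 293T cells, incubated overnight, then compound plus 0.25 ng/mL TGF-beta1 (stock added) for 5 hr at 37 C. Viability was read in the same wells by CellTiter-Glo luminescence after 30 min at room temperature.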
# Potency means the concentration at half of the fitted maximal effect.
SMILES,Potency,"viability change, negative = cytotoxic [%]"
Cc1cccc(C)c1,inactive,
CNNCc1ccc(C(=O)NC(C)C)cc1,inactive,
CCCCCCCC(=O)OCC(COC(=O)CCCCCCC)OC(=O)CCCCCCC,inactive,
CC1(C)S[C@@H]2[C@H](NC(=O)[C@H](N)c3ccccc3)C(=O)N2[C@H]1C(=O)O,inactive,
C=CCc1ccc(O)c(OC)c1,inactive,
CN(C)C(=O)Nc1ccc(Cl)c(Cl)c1,inactive,
CN(N=O)C(=O)N[C@@H]1[C@@H](O)[C@H](O)[C@@H](CO)O[C@@H]1O,inactive,
CCCCCCc1ccc(O)cc1O,inactive,
CCCCOC(=O)c1ccc(O)cc1,inactive,
NC(CO)(CO)CO,inactive,
CN(C)CCOC(c1ccccc1)c1ccccc1,inactive,
C/C=C/C=C/C(=O)O,inactive,
COc1cccc(O)c1O,,-2.19
Cc1cc(=O)oc2cc(O)ccc12,inactive,
O=c1[nH]cnc2c1ncn2[C@H]1CC[C@@H](CO)O1,inactive,
O=c1[nH]cc(F)c(=O)[nH]1,inactive,
O=S1(=O)OC(c2ccc(O)cc2)(c2ccc(O)cc2)c2ccccc21,inactive,
NC1CCCCC1,inactive,
O=C1NS(=O)(=O)c2ccccc21,inactive,
NS(=O)(=O)c1cc2c(cc1Cl)NCNS2(=O)=O,inactive,
O=CC(=O)c1ccccc1,,0.715
C1CCC(C(CC2CCCCN2)C2CCCCC2)CC1 (stereo unspecified),26.8 µM (active),
Cc1c(C(=O)O)c(O)cc2c1C(=O)c1c(O)c([C@@H]3O[C@H](CO)[C@@H](O)[C@H](O)[C@H]3O)c(O)c(O)c1C2=O,inactive,
O=C1c2c(O)cccc2Cc2cccc(O)c21,inactive,
OC[C@H]1O[C@H](O[C@]2(CCl)O[C@H](CCl)[C@@H](O)[C@@H]2O)[C@H](O)[C@@H](O)[C@H]1Cl,inactive,
CCOc1ccc(NC(C)=O)cc1,inactive,
COc1ccc(C(Cl)=C(c2ccc(OC)cc2)c2ccc(OC)cc2)cc1,inactive,
CC(C)NCC(O)c1ccc(O)c(O)c1 (stereo unspecified),inactive,

# Test: qHTS assay to identify small molecule agonists of the TGF-beta/Smad signaling pathway - cell viability counter screen (AID 1346829); further: nearly all actives have a fitted effect of over 45% in size; on activity change, negative = cytotoxicity: top concentration of the series differs between compounds
# Settings: SBE-bla HEK293T viability, CellTiter-Glo luminescence, 5 h; series mostly up to 76.8 µM; activity change, negative = cytotoxicity: at the top concentration
# Procedure, shortened: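 Here the cytotoxicity of library compounds is measured in SBE-bla HEK 293T cells treated for 5 hr, using CellTiter-Glo added to wells already read for the beta-lactamase reporter.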
SMILES,Potency,"activity change, negative = cytotoxicity [%]"
Cc1cccc(C)c1,inactive,
CNNCc1ccc(C(=O)NC(C)C)cc1,inactive,
CCCCCCCC(=O)OCC(COC(=O)CCCCCCC)OC(=O)CCCCCCC,inactive,
CC1(C)S[C@@H]2[C@H](NC(=O)[C@H](N)c3ccccc3)C(=O)N2[C@H]1C(=O)O,inactive,
C=CCc1ccc(O)c(OC)c1,inactive,
CN(C)C(=O)Nc1ccc(Cl)c(Cl)c1,inactive,
CN(N=O)C(=O)N[C@@H]1[C@@H](O)[C@H](O)[C@@H](CO)O[C@@H]1O,inactive,
CCCCCCc1ccc(O)cc1O,inactive,
CCCCOC(=O)c1ccc(O)cc1,inactive,
NC(CO)(CO)CO,inactive,
CN(C)CCOC(c1ccccc1)c1ccccc1,inactive,
C/C=C/C=C/C(=O)O,inactive,
COc1cccc(O)c1O,,7.26
Cc1cc(=O)oc2cc(O)ccc12,inactive,
O=c1[nH]cnc2c1ncn2[C@H]1CC[C@@H](CO)O1,inactive,
O=c1[nH]cc(F)c(=O)[nH]1,inactive,
O=S1(=O)OC(c2ccc(O)cc2)(c2ccc(O)cc2)c2ccccc21,inactive,
NC1CCCCC1,inactive,
O=C1NS(=O)(=O)c2ccccc21,inactive,
NS(=O)(=O)c1cc2c(cc1Cl)NCNS2(=O)=O,inactive,
O=CC(=O)c1ccccc1,,-5.28
C1CCC(C(CC2CCCCN2)C2CCCCC2)CC1 (stereo unspecified),26.8 µM (active),
Cc1c(C(=O)O)c(O)cc2c1C(=O)c1c(O)c([C@@H]3O[C@H](CO)[C@@H](O)[C@H](O)[C@H]3O)c(O)c(O)c1C2=O,inactive,
O=C1c2c(O)cccc2Cc2cccc(O)c21,inactive,
OC[C@H]1O[C@H](O[C@]2(CCl)O[C@H](CCl)[C@@H](O)[C@@H]2O)[C@H](O)[C@@H](O)[C@H]1Cl,inactive,
CCOc1ccc(NC(C)=O)cc1,inactive,
COc1ccc(C(Cl)=C(c2ccc(OC)cc2)c2ccc(OC)cc2)cc1,inactive,
CC(C)NCC(O)c1ccc(O)c(O)c1 (stereo unspecified),inactive,
